In all, about 2,300 compounds went through this assay and about 550 (24%) were called active. The list is a sample of the results. Potency and affinity values are given separately. Values without a mark were called inactive. No rule for the calls is given here.
Assay: Vero E6 cell cytotoxicity, dose response, cytotoxicity control for non-replicating M. tuberculosis project, secondary assay (AID 492998);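 also: 100% = vehicle-treated cells and 0% = background wells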
Settings: series mostly up to 20 µM; viability: at the top concentration

Row | SMILES | viability
1 | Cc1ccc(C(=O)O/N=C(\N)c2cccc([N+](=O)[O-])c2)cc1 | 88.5%
2 | O=C(OCCCOC(=O)c1ccc([N+](=O)[O-])o1)c1ccc([N+](=O)[O-])o1 | 99.5%
3 | CCOC(=O)C1CCN(CCCSc2ccc(Cl)cc2)CC1 | 98.9%
4 | Cc1ccc(NC(=O)C2=C(c3ccccc3)S(=O)(=O)CCS2(=O)=O)cc1 | 94.5%
5 | C/C(=N\NC(=O)c1cc([N+](=O)[O-])cc([N+](=O)[O-])c1)c1ccco1 | 97%
6 | C/C(=N\NC(=O)COc1ccc(C)cc1Br)c1cc([N+](=O)[O-])cs1 | 84.7%
7 | O=C(CCN1CCC(c2ccccc2)C1)c1ccccc1 (centres undefined) | 97.1%
8 | COC(=O)COc1ccc2c(-c3cccc([N+](=O)[O-])c3)cc(=O)oc2c1 | 99.4%
9 | CCOC(=O)c1c(NC(=O)COC(=O)c2ccccn2)sc2c1CCC2 | 97.1%
10 | COc1ccc(-c2nnn(CC(=O)OC3CCCCC3)n2)cc1OC | 92.8%
11 | COc1ccc2c(c1)sc(=N)n2C | 83.1%
12 | CCOC(=O)C(C)Oc1cc(Cl)c(C=O)cc1OC (centres undefined) | 101%
13 | CC1=NN(c2ccccc2)C(=O)C1C(=O)c1ccccc1 (centres undefined) | 107%
14 | O=C(OCc1nc2ccccc2s1)c1ccc(Br)o1 | 98%
15 | COc1ccc(N=Cc2nc(-c3ccccc3)oc2OC(C)=O)cc1 | 99.7%
16 | Cc1ccc(NC(=O)COC(=O)C(NS(=O)(=O)c2ccc(Cl)cc2)C(C)O)cc1C (centres undefined) | 98.9%
17 | O=C(Nc1nnc(-c2ccc(Br)cc2)o1)C1=COCCO1 | 92.6%
18 | O=C(Nc1nnc(-c2ccccc2Cl)o1)c1ccco1 | 109%
19 | C/C(CC(=O)Nc1ccc(C)c(Cl)c1)=N\NC(=O)c1ccco1 | 84.7%
20 | O=C(Nc1nnc(-c2cc(Cl)ccc2Cl)o1)C1=COCCO1 | 95.4%
21 | O=C(Nc1nnc(-c2ccc(Br)cc2)o1)c1ccco1 | 79.3%
22 | Cc1ccc(-c2nnc(Cc3ccc([N+](=O)[O-])cc3)o2)cc1 | 104%
23 | Cc1ccc(C)c(-c2nnc(NC(=O)COc3ccccc3)o2)c1 | 71.6%
24 | CCc1nnc(NC(=O)CN2CCN(c3ccccc3F)CC2)s1 | 111%

Row | SMILES | viability
25 | CC(C)[C@H]1CN=C2N(C[C@H](C)NC(=O)CCC3CCCCC3)[C@H](Cc3ccc(O)cc3)CN21 | 93.5%
26 | COc1ccc(C2=Nc3ccccc3OC2)cc1 | 96.1%
27 | O=C(OCC#CCSc1nnc(-c2ccccc2)o1)c1ccco1 | 97.8%
28 | Cc1ccnc(NC(=O)COc2ccc3c(c2)CCC3)c1 | 104%
29 | COCCCNC(=O)COC(=O)c1ccc(-c2nc3ccccc3s2)s1 | 95%
30 | COc1ccc(C(C)=O)cc1COC(=O)c1ccc2ccccc2n1 | 106%
31 | CC1Cc2ccccc2N1C(=O)COC(=O)c1ccc(Cl)nc1 (centres undefined) | 102%
32 | Cn1c(=O)c2c(=O)cc(NNC(=O)CC#N)[nH]c2n(C)c1=O | 110%
33 | COC(=O)COc1ccc(S(=O)(=O)NCc2ccc3c(c2)OCO3)cc1 | 106%
34 | COc1ccc(NCC(=O)N2CCCC2)cc1Cl | 119%
35 | CC1CCc2c(sc3nc(CSc4ncn[nH]4)[nH]c(=O)c23)C1 (centres undefined) | 89.9%
36 | CCOC(=O)COc1ccc2c(=O)c(-c3ccccc3)coc2c1 | 103%
37 | C=CCN1C(=O)C2(NNc3ccccc3O2)c2ccccc21 (centres undefined) | 82%
38 | Cc1ccc2c(c1)C(=O)C(=O)N2CCCOc1ccccc1 | 96.2%
39 | O=C(c1ccccc1)n1c(=O)c(F)cn(COCCBr)c1=O | 108%
40 | Cc1cc(C)cc(NC(=O)CCc2ccc(C)o2)c1 | 97%
41 | CCc1ccc(N=CC2=C(O)CC(c3ccco3)CC2=O)cc1 (centres undefined) | 95.6%
42 | C/C(=N/NC(=O)c1ccco1)c1ccc(Br)s1 | 90.8%
43 | Cc1ccc(/C=C2\SC(=S)N(C3CCS(=O)(=O)C3)C2=O)o1 (centres undefined) | 89.5%
44 | COC(=O)c1ccc(CO/N=C/c2ccc(OC)cc2)o1 | 99.9%
45 | CCOC(=O)COc1ccc(C(=O)NC2CCCCC2)cc1 | 103%
46 | O=[N+]([O-])c1ccc2nc(SCc3cn4cc(Cl)ccc4n3)[nH]c2c1 | 91.4%
47 | Cc1nc2ccc(Cl)cc2nc(C)/c1=N\O | 88.4%
48 | O=c1c2c([N+](=O)[O-])cc([N+](=O)[O-])cc2sn1-c1ccc(Br)cc1 | 77%

Row | SMILES | viability
49 | O=C(Oc1cccc([N+](=O)[O-])c1)c1ccc2c(=O)n3c(nc2c1)CCC3 | 96.2%
50 | N/C(=N\OC(=O)c1cccc(Br)c1)c1ccc([N+](=O)[O-])cc1 | 98.3%
51 | O=c1c2cc(Cl)ccc2nc(-c2ccccc2Cl)n1O | 103%
52 | CCOC(=O)c1cn(Cc2cccc(Cl)c2)nn1 | 97.6%
53 | O=C(O)c1ccccc1C(=O)NNc1ccc(Cl)cc1 | 104%
54 | CCCCCC1CC(CC(=O)NC(=S)Nc2ccc([N+](=O)[O-])cc2)C(=O)O1 (centres undefined) | 104%
55 | Cc1c(Cl)cccc1NC(=O)C1COc2ccccc2O1 (centres undefined) | 99.6%
56 | CCOC(=O)NC(=O)COC(=O)CCCSc1nc2ccccc2s1 | 104%
57 | Cn1ccsc1=NC(=O)c1ccccc1F | 97.6%
58 | CCc1ccc(C(=O)NC2CCCCC2)s1 | 98.3%
59 | Cc1ccc(Sc2ccc(C=C3C(=O)N(C)C(=O)N(C)C3=O)o2)cc1 | 93%
60 | Cc1cc(C(=O)NNc2cc(Cl)ccc2Cl)no1 | 94.2%
61 | CC(C)(C)OC(=O)NCCC(=O)Oc1ccc2ccc(=O)oc2c1 | 93.9%
62 | COC(=O)[C@@H](NC(=O)c1cc(COc2cncc(Cl)c2)on1)c1ccccc1 | 103%
63 | Cc1ccc(NC(=O)CN(C)CC(=O)Nc2ccc(F)c(Cl)c2)cc1 | 101%
64 | NCCNc1ccc([N+](=O)[O-])c2cccnc12 | 96.2%
65 | CCOC(=O)COc1cc([N+](=O)[O-])cc2cccnc12 | 104%
66 | O=C1c2cccc3cc([N+](=O)[O-])cc(c23)C(=O)N1c1ccccc1O | 91.5%
67 | O=[N+]([O-])c1cnc(Nc2ccc(Cl)cn2)c([N+](=O)[O-])c1 | 82.3%
68 | Fc1ccc(N2CCN(Cc3nnc(-c4ccccc4)o3)CC2)cc1 | 119%
69 | Cc1occc1-c1nnc(-c2cc([N+](=O)[O-])cc([N+](=O)[O-])c2)o1 | 90.4%
70 | S=C(Nc1ccc2c(c1)OCO2)Nc1ccc2c(c1)OCO2 | 83.2%
71 | CCOC(=O)c1cc(-c2csc(COc3ccccc3)n2)on1 | 102%
72 | CC(=O)N1CCC(=NNC(=O)c2cccs2)CC1 | 99.7%

Row | SMILES | viability
73 | NC1CCN(c2c(F)cc3c(=O)c(C(=O)O)cn(C4CC4)c3c2Cl)C1 (centres undefined) | 102%
74 | Cc1ccc2cc3c(nc2c1)OCC3 | 99.3%
75 | O=C(Nc1nccs1)c1cc2cc(Cl)ccc2oc1=O | 109%
76 | O=C(NNc1ccc([N+](=O)[O-])cc1)C1CC2CCCC(C1)C2=O (centres undefined) | 101%
77 | COCC(=O)Nc1ccccc1NC(C)=O | 94.4%
78 | CCOc1cc(/C=N/NC(=O)c2ccccn2)ccc1OC(=O)c1cccs1 | 111%
79 | CCOc1ccc(OCc2ccc(C(=O)OCc3ccccn3)o2)cc1 | 103%
80 | COC(=O)c1ccc(COC(=O)c2ccccn2)cc1 | 102%
81 | O=C(OCc1ccc(Cl)c(Cl)c1)c1ccccn1 | 115%
82 | Cc1ccccc1NC(=O)C1COc2ccccc2O1 (centres undefined) | 91.7%
83 | O=C(OCc1ccccn1)c1ccc(COc2ccccc2Cl)o1 | 80.2%
84 | Nc1ccc2cc(Br)ccc2c1 | 81.7%
85 | N#CC(C(=O)NCc1ccco1)c1nc2ccccc2nc1N1CCOCC1 (centres undefined) | 89.9%
86 | Cc1c([N+](=O)[O-])cnc(Sc2ccccc2)c1[N+](=O)[O-] | 77.3%
87 | Nc1ncnc(Oc2cccc3cccnc23)c1[N+](=O)[O-] | 88.1%
88 | O=C(NNC(=O)c1ccccc1F)c1ccc(-c2ccc(Cl)cc2)o1 | 100%
89 | Cn1cccc1/C=N/NC(=O)c1ccco1 | 98%
90 | C=CCNc1nc(C(=O)OCC(=O)c2cccc(Br)c2)cs1 | 101%
91 | O=C(CCNc1cccc(Cl)c1)c1cccs1 | 84.5%
92 | Cc1ccc(C(=O)CCNc2ccc(Br)cc2)o1 | 86.6%
93 | COc1ccc(C(=O)CCNc2ccc(F)cc2)cc1 | 103%
94 | O=C(CCNc1ccc(Cl)c(C(F)(F)F)c1)c1ccco1 | 76.2%
95 | O=C(COC(=O)c1ccc(O)cc1O)c1ccc2c(c1)OCO2 | 110%
96 | O=C(CCN1CCC(c2cccs2)=N1)c1cccs1 | 117%

Row | SMILES | viability
97 | C/C(=N\Nc1ccc(Cl)cc1)c1c(O)cc(C)oc1=O | 102%
98 | Cc1ccc(N=Nc2c(C)[nH]n(C(N)=S)c2=O)cc1 | 85.3%
99 | CSc1ccc(N=Nc2c(C)[nH]n(C)c2=O)cc1 | 97%
100 | Cn1nnnc1N=N/C(=N/Nc1ccccc1)c1ccccc1 | 80.9%
101 | CC(NC(=O)c1cc2ccccc2oc1=O)c1ccccc1 (centres undefined) | 98.7%
102 | CCCCOC(=O)c1ccc(NC(=O)C2CCCO2)cc1 (centres undefined) | 85.9%
103 | Cc1cccc(OCC(=O)NNC(=O)c2cc3ccccc3oc2=O)c1 | 104%
104 | O=C(COc1ccc2ccccc2c1)N/N=C/c1ccccn1 | 103%
105 | O=C(COC(=O)CCC(=O)c1ccc(F)cc1)Nc1ccccc1 | 101%
106 | CC(=O)OCCNc1cc(SCc2ccco2)c2nonc2c1[N+](=O)[O-] | 98.7%
107 | CC(=O)OCCN(C)c1cc(SC(C)C)c2nonc2c1[N+](=O)[O-] | 101%
108 | C/C(Cn1nnc([N+](=O)[O-])n1)=N\NC(=O)c1ccncc1 | 93.6%
109 | Cc1nc(-c2ccc(C(F)(F)F)cc2)sc1C(=O)NN | 100%
110 | Cc1cc(Cl)ccc1NNC(=O)c1cccs1 | 110%
111 | COC(=O)COc1ccc2c(=O)c(-c3ccccc3OC)coc2c1 | 103%
112 | Cc1ccnc(NC(=O)c2cc3ccccc3o2)c1 | 79.7%
113 | Cc1n[nH]c(C)c1CCOc1ccc(C(C)C)cc1 | 84%
114 | COc1cc(OC)cc(-c2nc3ccccc3c(=O)o2)c1 | 100%
115 | CCCOC(=O)c1ccc(NC(=O)C2C3C=CC(O3)C2C(=O)O)cc1 (centres undefined) | 104%
116 | CCCCCCNC(=O)c1ccc(Br)o1 | 91.2%
117 | CC(=O)CCC1CC(c2ccc(Cl)cc2)=NO1 (centres undefined) | 110%
118 | C=CC[n+]1ccn(-c2nc3ccccc3nc2[N-]S(=O)(=O)c2cccs2)c1 | 91.2%
119 | Cc1cc(C)c2sc(NC(=O)C3=COCCO3)nc2c1 | 95.5%

— PubChem BioAssay AID492998 (Southern Research Specialized Biocontainment Screening …, 2010)
